High-throughput results deposited in PubChem BioAssay by National Center for Advancing Translational Sciences (NCATS).
Hits are enriched below; roughly 3.4% of the tested compounds scored in any of these assays.
RE007 growth inh = less growth of the S. pombe RE007 Vpr strain | S. pombe RE007 Vpr strain, BacTiter-Glo ATP luminescence, 24 h | Potency, µM (top dose mostly 92.2 µM), inactives show at the top dose activity change, negative = less growth, actives largely listed as inhibitors | 360,000 compounds, 0.21% hits | AID 651644; active = well fitted falling curve with a large enough effect; inconclusive = small, poorly fitted or top-dose-only effect; inactive = no such curve, though single readings can be large or run the other way; also: nearly all actives have a fitted effect of over 50% in size
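Fission yeast RE007 carrying one integrated HIV-1 vpr copy, seeded at OD 0.01 in PMG+AL medium with 23 nL pinned compound. Grown 24 h at 30 degrees; viability read by BacTiter-Glo luminescence after 5 min.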
AmpC inh no detg = AmpC beta-lactamase inhibition without detergent | Potency, µM (top dose mostly 57.1 µM), without a hit: top-dose activity change, negative = inhibition, hits mostly inhibitors | AID 485341 | P00811 | 330,000 compounds, 0.52% hits | AmpC nitrocefin hydrolysis, absorbance 480 nm, 0.0001% Triton;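 also: plate controls were no compound for no effect and no enzyme for full effect; nearly all actives have a fitted effect of over 20% in size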
Target sequence (P00811 whole entry, looked up): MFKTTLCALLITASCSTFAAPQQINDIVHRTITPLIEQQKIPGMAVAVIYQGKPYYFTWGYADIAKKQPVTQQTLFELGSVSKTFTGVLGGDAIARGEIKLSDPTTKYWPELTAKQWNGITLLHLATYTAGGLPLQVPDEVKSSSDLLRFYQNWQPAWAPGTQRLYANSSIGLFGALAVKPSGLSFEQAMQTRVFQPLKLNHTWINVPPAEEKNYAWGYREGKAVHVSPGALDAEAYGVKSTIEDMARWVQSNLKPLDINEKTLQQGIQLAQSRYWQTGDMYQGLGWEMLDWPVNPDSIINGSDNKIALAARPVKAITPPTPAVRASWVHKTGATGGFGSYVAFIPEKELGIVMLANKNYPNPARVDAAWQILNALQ
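20 mM phosphate pH 7.0 + 0.01% (detergent screen) or 0.0001% Triton X-100; 5.3 nM AmpC reagent; cpd preinc 15 min RT; nitrocefin (800 uM stock) to start; A480 q20 s × 4 min; Activity was normalised to no-enzyme and no-compound control wells.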
AmpC detergent = AmpC beta-lactamase inhibition with detergent present; Potency, µM (highest dose often 114 µM), for the others: at the highest dose activity change, negative = inhibition, actives largely listed as inhibitors; AmpC hydrolysis of nitrocefin, absorbance 480 nm, 0.01% Triton; AID 485294; 370,000 compounds, 0.041% hits; P00811;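 also: 0% = no-compound wells and -100% = no-enzyme wells; nearly all actives have a fitted effect of over 25% in size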
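AmpC (5.3 nM in the dispensed reagent) in 20 mM phosphate pH 7.0 with 0.01% (detergent screen) or 0.0001% Triton X-100 was preincubated with compounds for 15 min at room temperature. Nitrocefin was then added from an 800 uM solution, and hydrolysis was followed at 480 nm.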
FBPA Giardia inh = Giardia lamblia aldolase inhibition. A8B2U2. purified Giardia FBPA. Potency, µM (highest dose often 59.6 µM), without a hit: top-dose activity, negative = inhibition, usual class: inhibitors. 290,000 compounds, 0.71% hits. AID 2451; also: nearly all actives have a fitted effect of over 55% in size
Target sequence (A8B2U2 whole entry, looked up): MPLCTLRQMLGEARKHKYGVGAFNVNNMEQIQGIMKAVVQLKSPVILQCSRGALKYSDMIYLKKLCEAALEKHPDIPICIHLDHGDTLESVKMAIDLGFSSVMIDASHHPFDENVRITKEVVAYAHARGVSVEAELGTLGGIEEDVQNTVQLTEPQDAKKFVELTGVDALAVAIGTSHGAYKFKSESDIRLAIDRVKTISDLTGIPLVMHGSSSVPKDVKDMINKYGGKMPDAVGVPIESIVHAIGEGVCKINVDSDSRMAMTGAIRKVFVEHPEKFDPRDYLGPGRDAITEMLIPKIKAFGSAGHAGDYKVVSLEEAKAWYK
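40 nM FBPA preincubated 10 min at RT with compound (up to 57.5 uM final), then substrate plus GAPDH/TPI/NAD/arsenate coupling and diaphorase/resazurin added. Fluorescence read after 20 min at RT, 525/598 nm.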
Sm TGR inh = S. mansoni TGR enzyme inhibition. purified TGR, DTNB reduction, TNB absorbance 405 nm. Potency, µM (doses to about 114 µM), for the others: at the top dose activity change, negative = inhibition, usual class: inhibitors. 360,000 compounds, 3% hits; also: nearly all actives have a fitted effect of over 60% in size
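First, TGR (20 nM dispensed) and NADPH were mixed with compound. Second, a 15 min room-temperature incubation followed. Third, further NADPH and then DTNB were added to start the reaction. Finally, TNB absorbance was monitored kinetically.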
Numbers without * were called inactive; ? = inconclusive; / = not tested or not shown; [ ] = dose if it differs, or a comment. Unless noted, calls follow the shape of the dose curve; as a rule, active = well fitted curve in the direction sought with a large enough effect; inconclusive = small, poorly fitted or top-dose-only effect, or another doubt; inactive = no such curve, though single readings can be large; an effect the other way counts as inactive or inconclusive. Unless noted, % is scaled to controls: 0 for no effect and ±100 for the full control effect; potency is read from the fitted curve at half-maximal effect.

SMILES | RE007 growth inh | AmpC inh no detg | AmpC detergent | FBPA Giardia inh | Sm TGR inh
CCS(=O)(=O)N1CCN(c2ccc(S(=O)(=O)N3CCOCC3)cc2)CC1 | 11% | -13% | -13% | 6% | -4%
Cc1ccc(CNC(=O)CSc2ccc(-c3ccco3)nn2)cc1 | -24% | -23% | -9% | -5% | ?
CC(C)C1C(=O)N(Cc2cn(CCC3OCCCO3)nn2)CCS(=O)(=O)N1Cc1ccc(-c2ccncc2)cc1 (centres undefined) | 1% | / | / | / | /
COc1cccc(CNC(=O)CCNS(=O)(=O)c2ccc3c(c2)CC(C)N3C(C)=O)c1 (centres undefined) | 14% | 5% | 3% | -5% | 5%
Cc1ccc(/C(N)=N/OC(=O)CCC2CCCC2)cc1 | -18% | -10% | -2% | 0% | -1%
COCCNC(=O)COc1ccc(Nc2ccccc2)cc1 | 8% | 0% | ? | -18% | -28%
O=C(N=Nc1c(O)[nH]c2ccccc12)c1cccc(S(=O)(=O)N2CCCCC2)c1 | 3% | -2% | 0% | -6% | 5%
Cc1c(C(=O)O)c(O)cc2c1C(=O)c1c(O)c([C@H]3O[C@H](CO)[C@@H](O)[C@H](O)[C@H]3O)c(O)c(O)c1C2=O | / | / | / | 18µM* | /
Cc1cc(=O)n2c3c(sc2n1)C(=O)N(Cc1ccccc1)C3=O | / | -22% | -10% | -2% | 1.1µM*
O=C(/C=C/N1CCOCC1)c1cc2ccccc2o1 | -11% | -45% | -5% | 1% | ?
COc1cc(C2C(=O)c3ccccc3C2=O)ccc1O | -7% | -25% | -9% | -13% | -3%
O=C(Nc1ccccc1)c1ccc(NCc2ccco2)c(S(=O)(=O)N2CCOCC2)c1 | 9% | ? | -1% | -6% | 32µM*
O=C(O)CCc1ccc(-c2ccccc2)n1-c1cccc(O)c1 | -10% | -51% | -8% | 16% | 14µM*
O=[N+]([O-])c1c(NCCCO)cc(SCc2ccco2)c2nonc12 | -22% | -12% | ? | ? | 3.2µM*
C=CCn1c(SCC(=O)N2CCOCC2)nc2scc(-c3ccco3)c2c1=O | -13% | 94% | ? | ? | 4.5µM*
OCCC1CN(Cc2cccc(F)c2F)CCN1CCc1ccccc1 (centres undefined) | 0% | 10% | -9% | 13% | -23%
O=S(=O)(NCc1ccco1)c1ccc(Cl)cc1Cl | 7% | -17% | ? | 7% | 45µM*
O=C(COc1ccc(S(=O)(=O)NC2CCCCC2)cc1)NCc1ccccn1 | -14% | -4% | -1% | 8% | 5%
O=C(Cn1nc(-c2ccco2)ccc1=O)Nc1cc(Cl)ccc1Cl | 10% | -14% | -16% | 9% | 5.6µM*
CCOC(=O)c1c(C)oc2c1c1c(c3ccccc32)OCN(Cc2ccccn2)C1 | -24% | 5% | -3% | ? | 0.35µM*
Cc1cc(O)c(C(c2ccccc2Cl)N2CCN(c3ccccc3)CC2)c(=O)n1Cc1ccco1 (centres undefined) | / | / | -3% | / | 2.8µM*
Fc1ccc([C@@H]2Nc3ccccc3[C@@H]3C=CC[C@@H]32)cc1 | / | / | 10% | / | 5.6µM*
COCCn1c(SCC(=O)/C=C2\N(C)c3ccccc3C2(C)C)nnc1-c1ccncc1 | 2% | 126% | -4% | 0% | -12%
CCCOC(=O)/C(=C\C=C\c1ccco1)NC(=O)c1ccccc1 | 5% | -48% | 3% | -15% | 8.9µM*
Oc1cccc(Nc2ccccc2)c1 | 3% | -32% | 3% | / | 0%
SMILES | RE007 growth inh | AmpC inh no detg | AmpC detergent | FBPA Giardia inh | Sm TGR inh
COc1ccccc1NC(=O)CC(NCc1ccccc1)C(=O)O (centres undefined) | 48% | -10% | ? | -7% | -12%
Cn1c(N=Nc2ccc(N3CCOCC3)cc2)[n+](C)c2ccccc21 | 18µM* | -1% | 3% | -22% | /
Nc1cc(Cl)c2nonc2c1[N+](=O)[O-] | -18% | -15% | -10% | ? | 1.4µM*
Cc1ccc(NC(=S)NCCSc2ccc(Cl)cc2)cc1 | -6% | -36% | -4% | -6% | -16%
COc1cccc(C#Cc2c(CO)[nH]c3ccccc23)c1 | -2% | -35% | 2% | / | 32µM*
Cc1c(C(=S)Nc2ccccc2)cnn1-c1ccccc1 | 20% | -26% | -1% | -6% | 11%
Cc1ccc(-n2ncc3c(NCc4ccco4)ncnc32)c(C)c1 | 13% | -24% | ? | -13% | 40µM*
CCCc1nc([N+](=O)[O-])c(S(=O)(=O)c2ccccc2)n1CC(C)C | 3% | 0% | 2% | 1% | 0.89µM*
O=C(Nc1cccnc1Cl)c1ccc(Cl)cc1 | 1% | -6% | 0% | -1% | -16%
Cc1ccc(C2=CC(C)(c3ccc(C)cc3)Nc3nc(C(F)(F)F)nn32)cc1 (centres undefined) | 18% | -18% | -2% | -9% | 0%
CCOc1cccc(N2C(=O)CC(N(CCc3ccc(OC)c(OC)c3)C(=O)CC)C2=O)c1 (centres undefined) | -1% | 62% | 1% | -1% | -23%
Cc1ccc(F)cc1CNC(=O)C1CCC(=O)N(C2CC2)C1 (centres undefined) | -2% | -11% | -5% | / | -33%
Cc1ccc(NC(=O)CCC(=O)c2ccc(Cl)s2)nc1 | -8% | -26% | 8% | / | -24%
CCOC(=O)c1cc(-c2ccccc2C)nn1Cc1cc(CC)no1 | -5% | -5% | -11% | / | 0%
Cc1cccc(N2CCN(C(=O)c3ccc(CS(=O)Cc4cccc(Cl)c4)o3)CC2)c1C (centres undefined) | -9% | 143% | -11% | 8% | 40µM*
Cc1ccccc1N1C(=O)CC(Sc2nnc(-c3ccccc3)o2)C1=O (centres undefined) | ? | -18% | -14% | 3% | 2.8µM*
COc1ccccc1N(C(C)=O)C1=C(Cl)C(=O)c2ccccc2C1=O | 13µM* | / | / | / | /
Cc1ccc(NS(=O)(=O)c2cc(C(=O)NCc3cccnc3)ccc2C)cc1 | -4% | -37% | 4% | / | -1%
COC(=O)c1ccc(Cn2nnc3c(=O)[nH]c(C4CCCN(S(=O)(=O)c5ccc(C)cc5)C4)nc32)cc1 (centres undefined) | 1% | -25% | -8% | -21% | -9%
O=C1OC(c2ccccc2)=NC12CC2c1ccc(Cl)cc1 (centres undefined) | 27% | -10% | 6% | 2% | 14µM*
O=C(NCc1ccco1)c1cccc(NC(=O)c2ccco2)c1 | 4% | -29% | -3% | -1% | 45µM*
CCN(CC)CCCN1C=C2C(=O)C(C)(OC(=O)CCC(=O)OC)C(=O)C=C2C=C1C1CC1 (centres undefined) | -15% | / | / | ? | /
O=C(CN1C(=O)c2ccccc2C1=O)NC1CCS(=O)(=O)C1 (centres undefined) | 0% | / | / | / | /
Cc1ccc(-c2nc(=S)c3c(n2Cc2ccco2)CCCC3)cc1 | -17% | -10% | ? | 7% | 8.9µM*
